Measurements published in PubChem BioAssay AID1159580 (chemical genetic matrix, 2015).
Where “and” joins values, the source holds several entries; their conditions need not be identical. Identical values can stand only once. About 2,000 (36%) of roughly 5,500 compounds were called active. Not shown: some 18% with an inconclusive outcome. Cut-off read from the data, not from the text of the source: active = normalized growth mostly below about 0.91 (no sharp cut-off); inconclusive = no clear call, values can overlap the other calls; inactive = mostly above about 0.92. The list shows a part of the results.

Experiment: chemical genetic growth profiling, strain panel (AID 1159580);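 note: tested at 20 µM; growth read once vehicle control cultures reached saturation at 30 °C; 1 = growth at the plate median or of vehicle wells; lower values mean less growth of the strain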
Conditions: growth OD

Measured: normalized growth

COc1ccc2[nH]cc(CCNC(C)=O)c2c1
inactive: S. cerevisiae deletion strains, locus YJR075W, strain HOC1, hits give low values 1.07 | S. cerevisiae deletion strains, locus YKL009W, strain mrt4, hits give low values 1.01 | S. cerevisiae deletion strains, locus YKL068W, hits give low values 1.01 | S. cerevisiae deletion strains, locus YKL085W, strain MDH1 (second series), hits give low values 1.01 | S. cerevisiae deletion strains, locus YKL085W, strain MDH1, hits give low values 1.01 | S. cerevisiae deletion strains, locus YKL160W, strain elf1, hits give low values 0.979 | S. cerevisiae deletion strains, locus YKL190W, strain CNB1, hits give low values 1 | S. cerevisiae deletion strains, locus YKR001C, strain vps1, hits give low values 1.03 | S. cerevisiae deletion strains, locus YKR026C, strain gcn3, hits give low values 0.97 | S. cerevisiae deletion strains, locus YKR091W, strain srl3, hits give low values 0.969 | S. cerevisiae deletion strains, locus YLL001W, strain dnm1, hits give low values 0.971 | S. cerevisiae deletion strains, locus YLL026W, hits give low values 0.979 | S. cerevisiae deletion strains, locus YLL041C, strain sdh2, hits give low values 0.977 | S. cerevisiae deletion strains, locus YLR027C, strain aat2, hits give low values 0.975 | S. cerevisiae deletion strains, locus YLR039C, strain RIC1, hits give low values 1.04 | S. cerevisiae deletion strains, locus YLR058C, strain SHM2, hits give low values 1.01 | S. cerevisiae deletion strains, locus YLR102C, strain apc9, hits give low values 1.03 | S. cerevisiae deletion strains, locus YLR113W, strain HOG1, hits give low values 1 | S. cerevisiae deletion strains, locus YLR221C, strain rsa3, hits give low values 0.969 | S. cerevisiae deletion strains, locus YLR258W, strain gsy2, hits give low values 0.973 | S. cerevisiae deletion strains, locus YLR262C, strain YPT6 (second series), hits give low values 0.987 | S. cerevisiae deletion strains, locus YLR262C, strain YPT6, hits give low values 1.02 | S. cerevisiae deletion strains, locus YLR268W, strain sec22, hits give low values 1.03 | S. cerevisiae deletion strains, locus YLR320W, strain mms22, hits give low values 0.955 | S. cerevisiae deletion strains, locus YLR330W, strain CHS5, hits give low values 1.01 | S. cerevisiae deletion strains, locus YLR342W, strain FKS1 (second series), hits give low values 1.01 | S. cerevisiae deletion strains, locus YLR342W, strain FKS1, hits give low values 0.983 | S. cerevisiae deletion strains, locus YLR357W, strain rsc2, hits give low values 0.93 | S. cerevisiae deletion strains, locus YLR370C, strain arc18, hits give low values 0.974 | S. cerevisiae deletion strains, locus YLR371W, strain rom2, hits give low values 1.02 | S. cerevisiae deletion strains, locus YLR384C, strain iki3, hits give low values 0.951 | S. cerevisiae deletion strains, locus YLR418C, strain cdc73, hits give low values 1.05 | S. cerevisiae deletion strains, locus YML016C, strain PPZ1, hits give low values 1.01 | S. cerevisiae deletion strains, locus YML032C, strain rad52, hits give low values 1.03 | S. cerevisiae deletion strains, locus YML120C, strain ndi1, hits give low values 0.982 | S. cerevisiae deletion strains, locus YML124C, strain tub3, hits give low values 1.02 | S. cerevisiae deletion strains, locus YMR058W, strain fet3, hits give low values 0.974 | S. cerevisiae deletion strains, locus YMR078C, strain ctf18, hits give low values 1.03 | S. cerevisiae deletion strains, locus YMR125W, strain sto1, hits give low values 0.956 | S. cerevisiae deletion strains, locus YMR129W, hits give low values 0.977 | S. cerevisiae deletion strains, locus YMR205C, strain PFK2, hits give low values 0.979 | S. cerevisiae deletion strains, locus YMR223W, strain ubp8, hits give low values 1.03 | S. cerevisiae deletion strains, locus YMR231W, strain pep5, hits give low values 0.957 | S. cerevisiae deletion strains, locus YMR263W, strain SAP30, hits give low values 1.01 | S. cerevisiae deletion strains, locus YMR307W, strain GAS1, hits give low values 1.05 and 0.978 | S. cerevisiae deletion strains, locus YNL067W, strain RPL9B, hits give low values 1.01 | S. cerevisiae deletion strains, locus YNL071W, strain lat1, hits give low values 0.975 | S. cerevisiae deletion strains, locus YNL128W, strain TEP1, hits give low values 1.02 | S. cerevisiae deletion strains, locus YNL153C, strain GIM3, hits give low values 1.01 | S. cerevisiae deletion strains, locus YNL175C, strain NOP13, hits give low values 1.02 | S. cerevisiae deletion strains, locus YNL183C, strain NPR1, hits give low values 0.942 | S. cerevisiae deletion strains, locus YNL197C, strain WHI3, hits give low values 1.01 | S. cerevisiae deletion strains, locus YNL209W, strain ssb2, hits give low values 0.971 | S. cerevisiae deletion strains, locus YNL224C, strain SQS1, hits give low values 1 | S. cerevisiae deletion strains, locus YNL233W, strain BNI4, hits give low values 1.02 | S. cerevisiae deletion strains, locus YNL248C, strain rpa49, hits give low values 0.968 | S. cerevisiae deletion strains, locus YNL250W, strain rad50, hits give low values 1.04 | S. cerevisiae deletion strains, locus YNL271C, strain bni1, hits give low values 1.05 | S. cerevisiae deletion strains, locus YNL298W, strain CLA4, hits give low values 1.03 | S. cerevisiae deletion strains, locus YNL307C, strain MCK1, hits give low values 1.04 | S. cerevisiae deletion strains, locus YNL322C, strain KRE1 (second series), hits give low values 0.968 | S. cerevisiae deletion strains, locus YNL322C, strain KRE1, hits give low values 1 | S. cerevisiae deletion strains, locus YNR049C, strain mso1, hits give low values 0.972 | S. cerevisiae deletion strains, locus YNR052C, strain pop2, hits give low values 1.03 | S. cerevisiae deletion strains, locus YOL006C, strain TOP1, hits give low values 1.07 | S. cerevisiae deletion strains, locus YOL012C, strain htz1 1.19 | S. cerevisiae deletion strains, locus YOL147C, strain pex11, hits give low values 1.02 | S. cerevisiae deletion strains, locus YOR001W, strain rrp6, hits give low values 0.988 | S. cerevisiae deletion strains, locus YOR061W, strain CKA2, hits give low values 1.01 | S. cerevisiae deletion strains, locus YOR069W, strain VPS5, hits give low values 0.997 | S. cerevisiae deletion strains, locus YOR070C, strain gyp1, hits give low values 0.988 | S. cerevisiae deletion strains, locus YOR080W, strain dia2, hits give low values 0.972 | S. cerevisiae deletion strains, locus YOR083W, strain WHI5 (second series), hits give low values 1.01 | S. cerevisiae deletion strains, locus YOR083W, strain WHI5, hits give low values 0.98 | S. cerevisiae deletion strains, locus YOR106W, strain vam3, hits give low values 0.982 | S. cerevisiae deletion strains, locus YOR136W, strain idh2, hits give low values 1.04 | S. cerevisiae deletion strains, locus YOR144C, strain elg1, hits give low values 1.02 | S. cerevisiae deletion strains, locus YOR184W, strain ser1, hits give low values 1.04 | S. cerevisiae deletion strains, locus YOR231W, strain MKK1, hits give low values 1.02 | S. cerevisiae deletion strains, locus YOR265W, strain rbl2, hits give low values 0.984 | S. cerevisiae deletion strains, locus YOR270C, strain vph1, hits give low values 0.966 | S. cerevisiae deletion strains, locus YOR290C, strain snf2, hits give low values 0.972 | S. cerevisiae deletion strains, locus YOR316C, strain cot1, hits give low values 1.03 | S. cerevisiae deletion strains, locus YPL051W, strain arl3, hits give low values 0.967 | S. cerevisiae deletion strains, locus YPL055C, strain LGE1, hits give low values 1.04 | S. cerevisiae deletion strains, locus YPL078C, strain atp4, hits give low values 0.977 | S. cerevisiae deletion strains, locus YPL106C, strain sse1, hits give low values 0.978 | S. cerevisiae deletion strains, locus YPL240C, strain hsp82, hits give low values 0.977 | S. cerevisiae deletion strains, locus YPL241C, strain CIN2, hits give low values 1 | S. cerevisiae deletion strains, locus YPL256C, strain CLN2, hits give low values 1.01 | S. cerevisiae deletion strains, locus YPR119W, strain clb2, hits give low values 1.02 | S. cerevisiae deletion strains, locus YPR141C, strain kar3, hits give low values 1.03 | S. cerevisiae deletion strains, locus YPR163C, strain tif3, hits give low values 1.02 | S. cerevisiae deletion strains, locus YPR167C, strain met16, hits give low values 1.03 | S. cerevisiae deletion strains, strain wtn01, hits give low values 1.02 | S. cerevisiae strains, strain wild type, hits give low values 1.01
